Results as given in PubChem BioAssay (EPA / NIEHS).
Calls of active or inactive are those of the source. Rule for the calls: active = hit-call score of the fitted dose curve at least 0.9, where 1 is the maximum; inactive = score below 0.9.

Columns and labels:
[1] = APR_HepG2_NuclearSize_72hr: Apredica 72-hour HepG2 Assay for Nuclear Size (AID 2282925); conditions: high-content imaging, actives raise or lower the signal
Outline: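 HepG2 cells were exposed to compounds at ten concentrations from 0.39 to 200 uM (duplicate, 0.5% DMSO final) for 72 hr. After fixation in 3.7% formaldehyde, nuclei were stained with Hoechst 33342 (2 ug/mL) and imaged at 20x.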

[2] = ATG_CMV_CIS: Attagene CIS-FACTORIAL HepG2 Assay for human CMV (Internal Marker) (AID 2282928); conditions: HepG2 CMV promoter reporter, transcription factor profiling; actives raise or lower the signal;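 note: endpoint acts as a background internal control marker rather than a target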
Outline: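 After transient transfection of HepG2 with reporter transcription units driven by cis-regulatory promoters, cells receive test chemical for 24 h. Labeled reporter amplicons, digested with HpaI, are sized and quantified by capillary electrophoresis against DMSO.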

[3] = ATG_DR4_LXR_CIS: Attagene CIS-FACTORIAL HepG2 Assay for human Liver X Receptor (LXR), DR4 submotif (AID 2282929); conditions: HepG2 Attagene DR4 cis-reporter, mRNA transcription; actives raise or lower the signal
Outline: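 Readout: reporter transcript fluorescence after RT-PCR and capillary electrophoresis, fitted bidirectionally against DMSO controls. Human HepG2 liver cells carried transiently transfected multiplexed reporter constructs; endogenous transcription factor activity measured 24 h post-dosing.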

[4] = biological target: Aryl hydrocarbon receptor (Homo sapiens) (UniProt P35869); assay: ATG_Ahr_CIS: Attagene CIS-FACTORIAL HepG2 Assay for human Aryl Hydrocarbon Receptor (Ahr) (AID 2282930); conditions: HepG2 AhR cis-factorial reporter transcription; actives raise or lower the signal
Outline: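 HepG2 cells transiently transfected with cis-element-driven multiplexed reporter transcription units; endogenous transcription factor activity measured as reporter mRNA 24 h after dosing. RT-PCR, 6-FAM labelling, HpaI digestion, capillary electrophoresis; bidirectional fitting versus DMSO baseline.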

[5] = ATG_AP_1_CIS: Attagene CIS-FACTORIAL HepG2 Assay for human Activator Protein 1 (AP-1) (AID 2282931); conditions: HepG2 Attagene cis-factorial AP-1 reporter mRNA; actives raise or lower the signal
Outline: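 Reporter transcripts were measured 24 h after dosing by RT-PCR and capillary electrophoresis of fluorescent fragments. Cells: HepG2 carrying transfected cis-regulated reporter constructs reading endogenous factor activity. Gain or loss fitted against DMSO.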

[6] = ATG_AP_2_CIS: Attagene CIS-FACTORIAL HepG2 Assay for human Activator Protein 2 (AP-2) (AID 2282932); conditions: HepG2 AP-2 cis-reporter, Attagene transcription factor profiling; actives raise or lower the signal
Outline: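 HepG2 cells were transiently transfected with multiple cis-promoter reporter transcription units and dosed for 24 h. Reporter mRNA was measured by RT-PCR with capillary electrophoresis fluorescence; bidirectional fits relative to DMSO baseline.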

[7] = ATG_BRE_CIS: Attagene CIS-FACTORIAL HepG2 Assay for human Bone Morphogenetic Protein (BMP) Response Element (BRE) (AID 2282933); conditions: HepG2 BMP response element reporter, Attagene transcription factor profiling; actives raise or lower the signal
Outline: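 Transient MRTU transfection of human HepG2 liver cells; 24 h compound treatment; total RNA isolated, reverse-transcribed, PCR-amplified, 6-FAM labelled, HpaI-cut, capillary electrophoresis. DMSO = negative control/baseline, bidirectional fit.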

[8] = biological target: Transcription factor E2F1 (Homo sapiens) (UniProt Q01094); assay: ATG_E2F_CIS: Attagene CIS-FACTORIAL HepG2 Assay for human E2F Transcription Factor 1 (AID 2282935); conditions: HepG2 Attagene cis-reporter, E2F reporter RNA transcripts; actives raise or lower the signal
Outline: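 HepG2 cells transiently transfected with multiplexed cis-element reporter units, dosed for 24 h. Reporter mRNA measured by RT-PCR, 6-FAM primer-extension labeling, HpaI digestion and capillary electrophoresis; bidirectional fit versus DMSO baseline.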

[9] = ATG_E_Box_CIS: Attagene CIS-FACTORIAL HepG2 Assay for human Enhancer Box (E-box) (AID 2282936); conditions: HepG2 E-box cis-reporter transcription, actives raise or lower the signal
Outline: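 HepG2 cells transiently transfected with multiplexed cis-element reporter units sensing endogenous transcription factor activity; 24 h compound exposure. Reporter mRNA measured by RT-PCR, 6-FAM primer extension, HpaI digestion and capillary electrophoresis; bidirectional fit versus DMSO.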

[10] = ATG_M_61_CIS: Attagene CIS-FACTORIAL HepG2 Assay for M61 Transcription Factor (Internal Marker) (AID 2282937); conditions: HepG2 Attagene CIS-FACTORIAL M61 internal marker reporter; actives raise or lower the signal
Outline: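 Readout: fluorescent reporter mRNA fragments resolved by capillary electrophoresis after RT-PCR. Transiently transfected human HepG2 cells carried MRTU constructs reporting endogenous TF activity; 24 h chemical exposure; gain or loss of signal fitted relative to DMSO.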

[11] = ATG_EGR_CIS: Attagene CIS-FACTORIAL HepG2 Assay for human Early Growth Response 1 (EGR1) (AID 2282938); conditions: HepG2 Attagene CIS-FACTORIAL EGR reporter mRNA; actives raise or lower the signal
Outline: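 Read-out: fluorescent reporter-mRNA fragments resolved by capillary electrophoresis after RT-PCR, 24 h post-dose in transiently transfected HepG2. Endogenous transcription-factor activity reported via cis-element-regulated reporter units; gain or loss fitted relative to DMSO.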

[12] = ATG_M_19_CIS: Attagene CIS-FACTORIAL HepG2 Assay for M19 Transcription Factor (Internal Marker) (AID 2282939); conditions: HepG2 Attagene CIS-FACTORIAL M19 internal marker reporter; actives raise or lower the signal
Outline: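 Transfect HepG2 with MRTU reporter library → dose chemical, 24 h → isolate total RNA, reverse-transcribe with oligo(dT) → PCR, 6-FAM label, HpaI cut (2 h, 37 C) → capillary electrophoresis. Bidirectional fit vs DMSO.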

[13] = ATG_ERE_CIS: Attagene CIS-FACTORIAL HepG2 Assay for Estrogen Response Element (ERE) (AID 2282940); conditions: HepG2 ERE cis-reporter, Attagene RNA transcript; actives raise or lower the signal
Outline: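 Transient MRTU transfection of human HepG2; cis-element promoters; 24 h dosing; total RNA → RT (oligo dT) → PCR → 6-FAM primer extension → HpaI digest → CE fluorescence. Bidirectional fit, DMSO baseline.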

[14] = ATG_Ets_CIS: Attagene CIS-FACTORIAL HepG2 Assay for human Erythroblast Transformation Specific (ETS) (AID 2282941); conditions: HepG2 ETS cis-reporter transcription, actives raise or lower the signal
Outline: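 Human HepG2 hepatoma cells were transiently transfected with promoter-driven reporter constructs and treated for 24 hours. Reporter transcripts were quantified by RT-PCR with fluorescent primer extension; bidirectional curve fitting used DMSO as reference.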

[15] = biological target: Hepatocyte nuclear factor 3-beta (Homo sapiens) (UniProt Q9Y261); assay: ATG_FoxA2_CIS: Attagene CIS-FACTORIAL HepG2 Assay for human Forkhead box A2 (FOXA2) (AID 2282942); conditions: HepG2 cis-reporter transcription factor activity, 24 h; actives raise or lower the signal
Outline: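 Readout: fluorescent reporter transcripts resolved by capillary electrophoresis after RT-PCR. Transiently transfected HepG2, 24 h compound exposure, endogenous TF activity at cis promoter elements. Gain or loss of signal fitted relative to DMSO.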

[16] = ATG_FoxO_CIS: Attagene CIS-FACTORIAL HepG2 Assay for human Forkhead box O (FoxO) (AID 2282943); conditions: HepG2 Attagene cis-reporter, FoxO element, mRNA; actives raise or lower the signal
Outline: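 HepG2 cells transiently transfected with cis-promoter-driven multiple reporter transcription units; 24 h after chemical dosing, reporter mRNA quantified by RT-PCR, fluorescent primer extension, HpaI digestion and capillary electrophoresis. Bidirectional fitting versus DMSO baseline.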

[17] = ATG_GATA_CIS: Attagene CIS-FACTORIAL HepG2 Assay for human GATA Binding Protein (AID 2282944); conditions: HepG2 GATA cis-element reporter, Attagene multiplex mRNA; actives raise or lower the signal
Outline: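 Transient MRTU transfection, HepG2, 24 h compound exposure. Total RNA → oligo(dT) RT → PCR → 6-FAM primer extension → HpaI cut → CE. Bidirectional fit vs DMSO.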

[18] = biological target: Retinoic acid receptor alpha (Homo sapiens) (UniProt P10276); assay: ATG_DR5_RAR_CIS: Attagene CIS-FACTORIAL HepG2 Assay for human Retinoic Acid Receptor Alpha (RARE), DR5 submotif (AID 2282934); conditions: HepG2 Attagene cis-factorial RARE DR5 reporter, mRNA; actives raise or lower the signal
Outline: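 HepG2 cells transiently transfected with multiplexed reporter units under cis (DR5 RARE) promoters, so endogenous transcription factor activity is measured. After 24 h compound exposure, reporter mRNA is quantified by RT-PCR with fluorescent labelling and capillary electrophoresis; bidirectional fitting versus DMSO.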

[19] = biological target: CCAAT/enhancer-binding protein beta (Homo sapiens) (UniProt P17676); assay: ATG_C_EBP_CIS: Attagene CIS-FACTORIAL HepG2 Assay for human CCAAT/Enhancer Binding Protein (C/EBP) beta (AID 2282927); conditions: HepG2 Attagene cis-factorial transcription factor reporter; actives raise or lower the signal
Outline: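 RT-PCR/capillary electrophoresis fluorescence of reporter mRNA, 24 h post-dose, in HepG2 cells carrying transfected cis-promoter reporter units. Bidirectional curve fitting against DMSO baseline captures gain or loss of signal.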

Measured: AC50

Sequence of Hepatocyte nuclear factor 3-beta (Homo sapiens) (Q9Y261 whole entry, looked up): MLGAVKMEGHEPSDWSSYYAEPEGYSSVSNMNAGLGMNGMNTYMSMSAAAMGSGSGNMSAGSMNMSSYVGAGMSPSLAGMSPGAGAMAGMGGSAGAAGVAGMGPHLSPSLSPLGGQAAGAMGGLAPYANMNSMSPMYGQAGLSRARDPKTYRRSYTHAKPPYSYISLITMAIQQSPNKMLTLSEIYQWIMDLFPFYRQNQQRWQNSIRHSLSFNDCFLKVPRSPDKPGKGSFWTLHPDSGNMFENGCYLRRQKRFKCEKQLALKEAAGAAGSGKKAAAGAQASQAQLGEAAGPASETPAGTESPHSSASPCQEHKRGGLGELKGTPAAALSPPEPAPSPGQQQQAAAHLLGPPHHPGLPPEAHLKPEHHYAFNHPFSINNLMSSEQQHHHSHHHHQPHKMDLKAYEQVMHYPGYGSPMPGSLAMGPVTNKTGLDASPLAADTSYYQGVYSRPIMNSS
Sequence of Transcription factor E2F1 (Homo sapiens) (Q01094 whole entry, looked up): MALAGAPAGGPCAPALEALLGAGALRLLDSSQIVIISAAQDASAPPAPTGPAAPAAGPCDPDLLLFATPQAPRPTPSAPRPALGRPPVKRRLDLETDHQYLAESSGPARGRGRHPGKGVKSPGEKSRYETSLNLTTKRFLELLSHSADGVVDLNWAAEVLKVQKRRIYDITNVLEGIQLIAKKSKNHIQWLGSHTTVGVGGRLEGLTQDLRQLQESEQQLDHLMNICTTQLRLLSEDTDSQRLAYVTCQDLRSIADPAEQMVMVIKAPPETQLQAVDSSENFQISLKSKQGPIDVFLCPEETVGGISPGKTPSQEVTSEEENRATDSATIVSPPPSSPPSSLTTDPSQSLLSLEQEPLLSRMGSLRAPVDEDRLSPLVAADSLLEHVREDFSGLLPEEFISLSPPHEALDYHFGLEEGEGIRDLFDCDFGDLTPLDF
Sequence of Aryl hydrocarbon receptor (Homo sapiens) (P35869 whole entry, looked up): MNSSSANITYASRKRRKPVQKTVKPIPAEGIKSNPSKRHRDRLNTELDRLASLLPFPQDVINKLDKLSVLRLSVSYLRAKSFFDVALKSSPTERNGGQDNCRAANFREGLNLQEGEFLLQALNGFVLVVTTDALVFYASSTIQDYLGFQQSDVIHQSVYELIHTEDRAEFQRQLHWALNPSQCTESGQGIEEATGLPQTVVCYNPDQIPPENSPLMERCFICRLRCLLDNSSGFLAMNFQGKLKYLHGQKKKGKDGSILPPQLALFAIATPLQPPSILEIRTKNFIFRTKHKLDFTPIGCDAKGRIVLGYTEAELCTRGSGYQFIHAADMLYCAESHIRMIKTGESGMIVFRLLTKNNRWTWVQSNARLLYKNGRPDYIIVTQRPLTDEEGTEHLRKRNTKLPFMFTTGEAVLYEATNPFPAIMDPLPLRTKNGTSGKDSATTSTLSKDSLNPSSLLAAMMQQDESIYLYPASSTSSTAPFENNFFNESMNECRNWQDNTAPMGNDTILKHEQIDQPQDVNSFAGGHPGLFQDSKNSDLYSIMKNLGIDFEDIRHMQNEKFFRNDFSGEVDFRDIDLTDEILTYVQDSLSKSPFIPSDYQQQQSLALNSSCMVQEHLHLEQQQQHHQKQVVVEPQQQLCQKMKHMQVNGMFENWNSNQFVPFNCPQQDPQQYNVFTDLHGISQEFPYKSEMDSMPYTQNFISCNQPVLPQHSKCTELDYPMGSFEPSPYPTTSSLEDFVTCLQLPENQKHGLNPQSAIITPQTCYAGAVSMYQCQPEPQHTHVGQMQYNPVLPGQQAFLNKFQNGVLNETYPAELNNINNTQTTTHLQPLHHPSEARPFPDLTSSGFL
Sequence of Retinoic acid receptor alpha (Homo sapiens) (P10276 whole entry, looked up): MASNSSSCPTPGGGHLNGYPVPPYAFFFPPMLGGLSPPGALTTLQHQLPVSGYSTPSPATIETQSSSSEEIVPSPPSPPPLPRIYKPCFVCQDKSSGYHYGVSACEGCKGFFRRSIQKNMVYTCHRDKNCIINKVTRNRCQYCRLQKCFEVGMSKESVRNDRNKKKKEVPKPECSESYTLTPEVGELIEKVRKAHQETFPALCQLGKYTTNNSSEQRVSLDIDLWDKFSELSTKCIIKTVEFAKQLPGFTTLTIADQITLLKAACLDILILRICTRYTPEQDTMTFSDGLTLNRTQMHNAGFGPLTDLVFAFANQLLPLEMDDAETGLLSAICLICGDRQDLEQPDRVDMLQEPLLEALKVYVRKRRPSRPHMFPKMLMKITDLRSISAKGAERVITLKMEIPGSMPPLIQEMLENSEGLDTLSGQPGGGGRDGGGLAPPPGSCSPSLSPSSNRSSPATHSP
Sequence of CCAAT/enhancer-binding protein beta (Homo sapiens) (P17676 whole entry, looked up): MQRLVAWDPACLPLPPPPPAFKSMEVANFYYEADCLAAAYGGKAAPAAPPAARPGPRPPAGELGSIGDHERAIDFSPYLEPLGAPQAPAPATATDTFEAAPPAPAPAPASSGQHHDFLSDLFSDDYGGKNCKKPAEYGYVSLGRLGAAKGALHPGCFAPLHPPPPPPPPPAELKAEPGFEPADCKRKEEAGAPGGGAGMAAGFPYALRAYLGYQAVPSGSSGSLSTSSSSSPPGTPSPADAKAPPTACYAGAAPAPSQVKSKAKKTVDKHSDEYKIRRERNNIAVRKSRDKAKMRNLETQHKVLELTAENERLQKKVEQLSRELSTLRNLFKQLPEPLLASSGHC

CNC(=O)[C@H]1O[C@@H](n2cnc3c(NCc4cc(Cl)ccc4OCc4cc(C)no4)ncnc32)[C@H](O)[C@@H]1N
inactive: [1] | [2] | [3] | [4] | [5] | [6] | [7] | [8] | [9] | [10] | [11] | [12] | [13] | [14] | [15] | [16] | [17]

Nc1ccccc1N
active: [2] 24.2 µM | [4] 1.41 µM | [5] 15.7 µM | [7] 5.4 µM | [11] 53.8 µM
inactive: [1] | [3] | [6] | [18] | [8] | [9] | [10] | [12] | [13] | [14] | [16] | [17]

COc1ccc2c(c1)c(CC(=O)O)c(C)n2C(=O)c1ccc(Cl)cc1
inactive: [1] | [2] | [3] | [4] | [5] | [6] | [7] | [18] | [8] | [9] | [10] | [11] | [12] | [13] | [14] | [16] | [17]

O=c1[nH]cc(F)c(=O)[nH]1
inactive: [1] | [3] | [4] | [6] | [7] | [8] | [9] | [10] | [11] | [12] | [13] | [14] | [16] | [17]
active: [2] 8.27 µM | [5] 12.9 µM

CN1CCCC1=O
inactive: [1] | [19] | [2] | [3] | [4] | [5] | [6] | [7] | [18] | [8] | [9] | [10] | [11] | [12] | [13] | [14] | [16] | [17]

COc1ccc(C)cc1N
inactive: [1] | [2] | [3] | [5] | [6] | [7] | [18] | [8] | [9] | [10] | [11] | [12] | [13] | [14] | [15] | [16] | [17]
active: [4] 100 µM

c1cc(-c2ccncc2)ccn1
inactive: [1] | [2] | [3] | [4] | [5] | [6] | [7] | [18] | [8] | [9] | [10] | [11] | [12] | [13] | [14] | [15] | [16] | [17]

Oc1ccc2c(c1)OC[C@@H](N1CCC(O)(c3ccc(F)cc3)CC1)[C@H]2O
inactive: [1] | [2] | [3] | [5] | [6] | [18] | [8] | [9] | [10] | [12] | [13] | [14] | [16] | [17]
active: [4] 50 µM | [7] 62.1 µM | [11] 50 µM

Cc1ccc(N(C)C)cc1
inactive: [1] | [2] | [3] | [4] | [5] | [6] | [7] | [18] | [8] | [9] | [10] | [11] | [12] | [13] | [14] | [15] | [16] | [17]

CCCCCCCCCCCCCCCCCC(=O)O
active: [13] 2.75 µM
inactive: [1] | [2] | [3] | [4] | [5] | [6] | [7] | [18] | [8] | [9] | [10] | [11] | [12] | [14] | [16] | [17]

Cc1ccc2ncccc2c1
inactive: [1] | [19] | [2] | [3] | [4] | [5] | [6] | [7] | [18] | [8] | [9] | [10] | [11] | [12] | [13] | [14] | [16] | [17]

COc1cc(S(=O)(=O)O)c(C)cc1N=Nc1c(O)ccc2cc(S(=O)(=O)O)ccc12
inactive: [1] | [2] | [3] | [4] | [5] | [6] | [7] | [8] | [9] | [10] | [11] | [12] | [13] | [14] | [16] | [17]

COc1cc(-c2nc(NC(=O)c3cc4cc(C)cc(C)c4n3CC(=O)O)sc2CCC2CCCCC2)c(OC)cc1Cl
inactive: [1] | [3] | [8] | [10] | [12] | [13] | [16] | [17]
active: [19] 4.79 µM | [2] 3.3 µM | [4] 10.4 µM | [5] 3.59 µM | [6] 10.4 µM | [7] 10.4 µM | [9] 25.6 µM | [11] 9.13 µM | [14] 32.2 µM

C[Si]1(C)O[Si](C)(C)O[Si](C)(C)O[Si](C)(C)O1
inactive: [1] | [2] | [4] | [5] | [6] | [7] | [8] | [9] | [10] | [11] | [12] | [14] | [15] | [16] | [17]
active: [3] 49.6 µM | [13] 27.2 µM
